Measurements taken from PubChem BioAssay (Tox21).
Several values for one entry are separate records, joined by “and”; a condition that tells them apart may be missing. Identical values can stand only once. Results filed as inconclusive are left out. More than one record can exist for a structure, and the calls need not agree. Activity calls are given as the source filed them. Unless noted, the call rests on the fitted dose curve; in most records, active means well fitted curve in the direction sought with a large enough effect in the repeat runs; inconclusive means weak or mixed curves; inactive means no such curve, though single readings can be large; an effect the other way counts as inactive or inconclusive.

What was measured:
[1] = qHTS assay for identifying genotoxic compounds that show differential cytotoxicity against isogenic chicken DT40 cell lines with known DNA damage response pathways - wild type cell line (AID 743012); further: nearly all actives have a fitted effect of over 60% in size; further: potency means the concentration at half of the fitted maximal effect
How it was run: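 First, wild type DT40 cells were plated at 300 per well and equilibrated about 0.5 h at 37 C/5% CO2. Next, compounds in DMSO were added and exposure lasted 40 h. Finally, CellTiter-Glo was added for 30 min at room temperature and luminescence recorded.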

[2] = qHTS assay for identifying genotoxic compounds that show differential cytotoxicity against isogenic chicken DT40 cell lines with known DNA damage response pathways - Rev3 mutant cell line (AID 743014); further: nearly all actives have a fitted effect of over 55% in size; further: potency means the concentration at half of the fitted maximal effect
[3] = qHTS assay for identifying genotoxic compounds that show differential cytotoxicity against isogenic chicken DT40 cell lines with known DNA damage response pathways - Rad54/Ku70 mutant cell line (AID 743015); further: nearly all actives have a fitted effect of over 60% in size; further: potency means the concentration at half of the fitted maximal effect
[4] = qHTS assay to identify small molecule antagonists of the androgen receptor (AR) signaling pathway - cell viability counter screen (AID 743033; further: nearly all actives have a fitted effect of over 45% in size; further: potency means the concentration at half of the fitted maximal effect)
[5] = biological target: Androgen receptor (Homo sapiens) (UniProt P10275); test: qHTS assay to identify small molecule agonists of the androgen receptor (AR) signaling pathway using the MDA cell line (AID 743040; further: nearly all actives have a fitted effect of over 20% in size; further: potency means the concentration at half of the fitted maximal effect)
Chain of Androgen receptor (Homo sapiens) (P10275 whole entry, looked up): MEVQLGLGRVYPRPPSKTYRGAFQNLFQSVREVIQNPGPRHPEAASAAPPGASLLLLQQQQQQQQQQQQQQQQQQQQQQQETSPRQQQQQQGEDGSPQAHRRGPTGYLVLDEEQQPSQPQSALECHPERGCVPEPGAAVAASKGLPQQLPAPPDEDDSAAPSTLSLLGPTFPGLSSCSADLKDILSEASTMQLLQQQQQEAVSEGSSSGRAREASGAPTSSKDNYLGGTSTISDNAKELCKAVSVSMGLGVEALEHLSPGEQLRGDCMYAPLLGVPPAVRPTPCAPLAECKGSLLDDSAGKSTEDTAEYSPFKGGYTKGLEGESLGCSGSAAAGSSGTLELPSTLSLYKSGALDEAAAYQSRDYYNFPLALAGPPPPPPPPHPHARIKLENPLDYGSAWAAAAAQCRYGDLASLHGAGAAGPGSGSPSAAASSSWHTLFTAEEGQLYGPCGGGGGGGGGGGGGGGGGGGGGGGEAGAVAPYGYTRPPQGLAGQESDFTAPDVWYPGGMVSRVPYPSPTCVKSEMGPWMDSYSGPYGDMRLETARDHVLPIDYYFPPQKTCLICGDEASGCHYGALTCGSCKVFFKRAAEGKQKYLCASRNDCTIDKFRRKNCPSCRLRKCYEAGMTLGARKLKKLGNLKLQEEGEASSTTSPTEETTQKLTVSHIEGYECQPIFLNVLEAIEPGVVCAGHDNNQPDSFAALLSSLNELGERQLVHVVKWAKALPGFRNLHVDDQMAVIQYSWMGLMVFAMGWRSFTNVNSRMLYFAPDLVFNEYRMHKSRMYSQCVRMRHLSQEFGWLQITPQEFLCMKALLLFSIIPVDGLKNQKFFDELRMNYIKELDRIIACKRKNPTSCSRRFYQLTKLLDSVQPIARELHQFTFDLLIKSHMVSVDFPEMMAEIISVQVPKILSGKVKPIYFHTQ
How it was run: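 Cells plated, 5 h at 37C/0% CO2; compound or DMSO pinned; 16 h at 37C; ONE-Glo added; luminescence measured after 30 min at room temperature. Reporter line: MDA-kb2 with MMTV-luciferase responsive to AR and GR.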

[6] = biological target: Androgen receptor (Homo sapiens) (UniProt P10275); test: qHTS assay to identify small molecule antagonists of the androgen receptor (AR) signaling pathway using the MDA cell line (AID 743042; further: nearly all actives have a fitted effect of over 55% in size; further: potency means the concentration at half of the fitted maximal effect)
How it was run: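 Antagonist mode: compounds plus R1881 agonist added to MDA-kb2 AR-luc cells, incubated 16 h at 37C. Luciferase reporter luminescence quantified, with multiplexed CellTiter-Fluor readout for cell viability.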

[7] = biological target: Androgen receptor (Homo sapiens) (UniProt P10275); test: qHTS assay to identify small molecule antagonists of the androgen receptor (AR) signaling pathway (AID 743035; active means well fitted inhibition curve with a large enough effect in the signal ratio in the repeat runs, not every such curve was filed as active; the % refers to the signal ratio; further: potency means the concentration at half of the fitted maximal effect)
How it was run: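 Beta-lactamase FRET read (2 h RT incubation with LiveBLAzer B/G) following 16 h of compound plus R1881 treatment of AR-UAS-bla HEK293 cells, which had been pre-incubated 4 h at 37C.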

[8] = biological target: Androgen receptor (Homo sapiens) (UniProt P10275); test: qHTS assay to identify small molecule agonists of the androgen receptor (AR) signaling pathway (AID 743036; active means well fitted activation curve with a large enough effect in the signal ratio in the repeat runs, with a control signal flat, not every such curve was filed as active; the % refers to the signal ratio)
How it was run: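 Fluorescence from a beta-lactamase FRET substrate served as read-out in AR-UAS-bla GripTite HEK293 cells. Cells were treated with DMSO-dissolved compounds for 16 h at 37C, then with LiveBLAzer B/G substrate for 2 h at room temperature.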

[9] = qHTS assay to identify small molecule antagonists of the androgen receptor (AR) signaling pathway using the MDA cell line - cell viability counter screen (AID 743041; further: nearly all actives have a fitted effect of over 45% in size; further: potency means the concentration at half of the fitted maximal effect)
How it was run: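 Cells were plated at 3,000 per well and left 5 h. Compounds in DMSO were then pinned in, followed by R1881. After 16 h at 37C, CellTiter-Fluor fluorescence gave viability.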

| Structure (SMILES) | Potency [1] | Potency [2] | Potency [3] | Potency [4] | Potency [5] | Potency [6] | Potency [7] | Potency [8] | Potency [9] |
| --- | --- | --- | --- | --- | --- | --- | --- | --- | --- |
| O=C(Nc1cccc(Cl)c1)OCC#CCCl | 24.3 µM (active) | 21.7 µM (active) | 13.7 µM (active) | 49 µM (active) | – | – | – | – | – |
| CCOC(=O)c1nc(C(Cl)(Cl)Cl)n(-c2ccc(Cl)cc2Cl)n1 | 48.6 µM (active) | 34.4 µM (active) | 30.6 µM (active) | 49 µM (active) | inactive | 68.6 µM (active) | – | – | – |
| CCCCCCCCCCCCCCCS(=O)(=O)Oc1ccccc1 | inactive | inactive | inactive | inactive | – | – | – | – | – |
| CCCC(=O)OC[C@@H](OC(=O)CCC)[C@@H](OC(=O)CCC)[C@H](Cn1c2nc(=O)[nH]c(=O)c-2nc2cc(C)c(C)cc21)OC(=O)CCC | 11.9 µM (active) | 13.3 µM (active) | 10.6 µM (active) | inactive | 5.31 µM (active) | 23.7 µM (active) | inactive | – | – |
| CCCCCCOC(=O)c1ccc(O)cc1 | 21.7 µM (active) and inactive | 48.6 µM (active) | 48.6 µM (active) | inactive | inactive | inactive | – | inactive | inactive |
| Clc1ccc2nsnc2c1NC1=NCCN1 | inactive | inactive | inactive | inactive | 26.6 µM (active) | inactive | inactive | – | – |
| CC(C)(C)NC(=O)[C@@H]1C[C@@H]2CCCC[C@@H]2CN1C[C@@H](O)[C@H](Cc1ccccc1)NC(=O)[C@H](CC(N)=O)NC(=O)c1ccc2ccccc2n1 | 26.6 µM (active) | 13.3 µM (active) | 16.8 µM (active) and 55.2 µM (active) | 49.6 µM (active) | – | – | – | – | – |
| O=c1c(-c2ccccc2)c1-c1ccccc1 | 3.76 µM (active) | 4.73 µM (active) | 4.73 µM (active) | 21.3 µM (active) | – | – | – | – | – |
| Cc1ccc(O)c(C(C)(C)C)c1 | 27.3 µM (active) and inactive | 13.7 µM (active) | 15.3 µM (active) | 15.5 µM (active) | – | – | – | – | – |
| CCCCCCCCOc1ccccc1C(=O)Nc1ccc(C(=O)OCC[N+](C)(CC)CC)cc1 | 11.9 µM (active) | 23.7 µM (active) | 26.6 µM (active) | inactive | – | – | – | – | inactive |
| C/C=C1/C(=O)C[C@H]2[C@@H]3CCC4=CC(=O)CC[C@]4(C)[C@H]3CC[C@]12C | 21.6 µM (active) | 13.6 µM (active) | 19.3 µM (active) | – | – | – | – | – | – |
| Oc1cccc(-c2c3nc(c(-c4cccc(O)c4)c4ccc([nH]4)c(-c4cccc(O)c4)c4nc(c(-c5cccc(O)c5)c5ccc2[nH]5)CC4)C=C3)c1 | 29.8 µM (active) | 29.8 µM (active) | 26.6 µM (active) | inactive and 23.9 µM (active) | inactive | inactive | – | – | 23.7 µM (active) |
| Oc1cc2ccccc2c2ccccc12 | 1.22 µM (active) | 1.72 µM (active) | 1.09 µM (active) | 9.77 µM (active) | inactive | 13.7 µM (active) | – | – | 27.3 µM (active) |
| COCCCC/C(=N\OCCN)c1ccc(C(F)(F)F)cc1 | 6.68 µM (active) | 9.44 µM (active) | 10.6 µM (active) | – | – | – | – | – | – |
| CCOC(=O)O[C@H](C)OC(=O)c1ccc2c(c1)cc(C(=O)NC1CCN(C(C)C)CC1)n2Cc1cc(-c2ccc(Cl)s2)on1 | 6.41 µM (active) | 11.4 µM (active) | 11.4 µM (active) | 7.25 µM (active) | – | – | – | – | 57.1 µM (active) |
| NC(=O)CC[C@@H]1NC(=O)[C@H](Cc2ccccc2)NC(=O)[C@H](Cc2ccc(O)cc2)NC(=O)CCSSC[C@@H](C(=O)N2CCC[C@H]2C(=O)N[C@@H](CCCN=C(N)N)C(=O)NCC(N)=O)NC(=O)[C@H](CC(N)=O)NC1=O | inactive | inactive | inactive | inactive | – | – | – | – | inactive |
| Cc1ccc(-n2nc(C(C)(C)C)cc2NC(=O)Nc2ccc(OCCN3CCOCC3)c3ccccc23)cc1 | 18.8 µM (active) | 26.6 µM (active) | 26.6 µM (active) | inactive | – | – | – | – | inactive |
| CCCCCCCCCCCCCCCC(=O)OC[C@H](O)[C@H]1OC(=O)C(O)=C1O | inactive | inactive | inactive | inactive | inactive | inactive | inactive | inactive | inactive |

| Structure (SMILES) | Potency [1] | Potency [2] | Potency [3] | Potency [4] | Potency [5] | Potency [6] | Potency [7] | Potency [8] | Potency [9] |
| --- | --- | --- | --- | --- | --- | --- | --- | --- | --- |
| Cc1cc(O)c(C(C)(C)C)cc1C(C)(C)C | 10.9 µM (active) | 6.86 µM (active) | 13.7 µM (active) | 21.9 µM (active) | inactive | 54.5 µM (active) | – | – | – |
| O=C(O)c1ccc(Cl)c(Cl)c1 | inactive | inactive | inactive | inactive | inactive | – | inactive | inactive | inactive |
| CCCCCCC[N+](CC)(CC)CCCCc1ccc(Cl)cc1 | 1.01 µM (active) | 1.43 µM (active) | 1.27 µM (active) | inactive | – | – | – | – | – |
| Oc1c(Cl)cc(Cl)c2cccnc12 | 3.76 µM (active) | 3.76 µM (active) | 4.22 µM (active) | inactive | – | – | – | – | – |
| CCCCc1oc2ccc(NS(C)(=O)=O)cc2c1C(=O)c1ccc(OCCCN(CCCC)CCCC)cc1 | 9.44 µM (active) | 13.3 µM (active) | 18.8 µM (active) | 21.3 µM (active) | – | – | – | – | – |
| O=C(Nc1cccc([N+](=O)[O-])c1)c1cc2ccccc2cc1O | 2.17 µM (active) | 2.17 µM (active) | 2.17 µM (active) | 1.38 µM (active) | inactive | 6.86 µM (active) | – | inactive | 10.9 µM (active) |
| CCCCCCCCCCCC[N+](C)(C)CCCCCCCCCCCC | 4.33 µM (active) | 3.86 µM (active) | 4.33 µM (active) | 19.5 µM (active) | – | – | – | – | 27.3 µM (active) |
| Cc1onc(-c2c(Cl)cccc2Cl)c1C(=O)N[C@@H]1C(=O)N2[C@@H]1SC(C)(C)[C@@H]2C(=O)O | inactive | inactive | inactive | inactive | inactive | inactive | – | – | inactive |
| CCOC(=O)O[C@]1(C(=O)OCCl)CC[C@H]2[C@@H]3CCC4=CC(=O)C=C[C@]4(C)[C@H]3[C@@H](O)C[C@@]21C | inactive | inactive | inactive | inactive | – | – | – | – | inactive |
| CCCC/C=C/CCCCO | inactive | inactive | inactive | inactive | – | – | – | – | inactive |
| c1ccc(CSCc2ccccc2)cc1 | inactive | inactive | inactive | inactive | – | – | – | – | inactive |
| Cc1cc(O)c(Cl)c(C)c1Cl | 24.3 µM (active) | 24.3 µM (active) | 17.2 µM (active) | 27.5 µM (active) | inactive | 54.5 µM (active) | – | – | – |
| O=C(NO)C1(NS(=O)(=O)c2ccc(Oc3ccc(F)cc3)cc2)CCOCC1 | 54.5 µM (active) | 30.6 µM (active) | 30.6 µM (active) | inactive | – | – | – | – | – |
| O=C(O)c1c(Cl)cccc1Cl | inactive | inactive | inactive | inactive | – | – | – | – | – |
| CCC(C)Nc1ccc(NC(C)CC)cc1 (stereo not drawn) | 12.4 µM (active) | 5.55 µM (active) | 6.99 µM (active) | 12.5 µM (active) | inactive | 8.8 µM (active) | 8.88 µM (active) | – | 19.7 µM (active) |
| [Cl][Au]([Cl])[Cl] | 13.7 µM (active) | 12.2 µM (active) | 13.7 µM (active) | 21.9 µM (active) | – | – | – | – | 48.6 µM (active) |
| CC[C@H](c1ccc(O)cc1)[C@@H](CC)c1ccc(O)cc1 | 12.2 µM (active) | 10.1 µM (active) and 13.7 µM (active) | 19.3 µM (active) | inactive | inactive | inactive and 54.5 µM (active) | 8.11 µM (active) and 21.9 µM (active) | inactive | – |
